# “And” between values parts separate entries of the source, which are not always exact repeats. Identical values can stand only once. A structure can be active in one record and inactive in another. The source made the active and inactive calls. How the source made its calls: active means hit-call score of the fitted dose curve at least 0.9, where 1 is the maximum; inactive means score below 0.9.
# Assay: APR_HepG2_MitoMass_24hr: Apredica 24-hour HepG2 Assay for Mitochondrial Mass (AID 2282912)
# Conditions: high-content imaging, actives raise or lower the signal
# How it was run: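 HepG2, 24 hr dosing, 10 concentrations 0.39–200 uM in duplicate, DMSO 0.5% final. MitoTracker Red CMXRos 250 nM, 30 min pre-fix; 3.7% formaldehyde fix. Imaging-based fluorescence intensity; gain/loss fit vs DMSO baseline.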
SMILES,outcome,AC50
O=C(c1ccc(OCCN2CCCCC2)cc1)c1c(-c2ccc(O)cc2)sc2cc(O)ccc12,inactive,–
CC/C(=C(\c1ccccc1)c1ccc(OCCN(C)C)cc1)c1ccccc1,–,6.38 µM (active) and 7.4 µM (active)
C[C@]12CC[C@@H]3c4ccc(O)cc4CC[C@H]3[C@@H]1CC[C@@H]2O,inactive,–
C#C[C@]1(O)CC[C@H]2[C@@H]3CCc4cc(O)ccc4[C@H]3CC[C@@]21C,inactive,–

# Assay: APR_HepG2_p53Act_24hr: Apredica 24-hour HepG2 Assay for p53 Activation (AID 2282913);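 further: p53 protein immunofluorescence averaged per cell in HepG2 with Hoechst nuclei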
# Conditions: high-content imaging, actives raise or lower the signal
# How it was run: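 Automated fluorescence imaging quantifies p53 immunostaining in HepG2 cells after a 24 hr exposure (0.39–200 uM, duplicate, 0.5% DMSO). Nuclei are located by Hoechst 33342 staining.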
SMILES,outcome,AC50
O=C(c1ccc(OCCN2CCCCC2)cc1)c1c(-c2ccc(O)cc2)sc2cc(O)ccc12,inactive,–
CC/C(=C(\c1ccccc1)c1ccc(OCCN(C)C)cc1)c1ccccc1,–,16.1 µM (active) and 11.3 µM (active)
C[C@]12CC[C@@H]3c4ccc(O)cc4CC[C@H]3[C@@H]1CC[C@@H]2O,–,25.1 µM (active)
C#C[C@]1(O)CC[C@H]2[C@@H]3CCc4cc(O)ccc4[C@H]3CC[C@@]21C,–,87.5 µM (active)

# Assay: APR_HepG2_CellCycleArrest_72hr: Apredica 72-hour HepG2 Assay for Cell Cycle Arrest (AID 2282914)
# Conditions: high-content imaging, actives raise or lower the signal
# Description: APR_HepG2_72hr is a cell-based, multiplexed-readout assay that uses HepG2, a human liver cell line, with measurements taken at 72 hours after chemical dosing in a 384-well plate.APR_HepG2_CellCycleArrest_72hr is one of 10 assay component(s) measured or calculated from the APR_HepG2_72hr assay. It is designed to make measurements of cell phenotype, a form of morphology reporter, as detected with fluorescence intensity signals by HCS Fluorescent Imaging technology.Data from the assay component APR_HepG2_CellCycleArrest_72hr was analyzed into 1 assay endpoint. This assay endpoint, APR_HepG2_CellCycleArrest_72hr, was analyzed with bidirectional fitting relative to DMSO as the negative control and baseline of activity. Using a type of morphology reporter, measures of all nuclear dna for gain or loss-of-signal activity can be used to understand the signaling at the pathway-level as they relate to the gene . Furthermore, this assay endpoint can be referred to as a primary readout, because this assay has produced multiple assay endpoints where this one serves a signaling function. To generalize the intended target to other relatable targets, this assay endpoint is annotated to the cell cycle intended target family, where the subfamily is arrest.
# Cells were treated with dimethyl sulfoxide (DMSO) as a solvent control at a final concentration of 0.5% v/v or with compounds in DMSO with a resulting final DMSO concentration of 0.5% v/v. Compound treatment was done at concentrations of 0.39, 0.78, 1.56, 3.12, 6.24, 12.5, 25, 50, 100, and 200 uM in duplicate on each plate. Cells were treated with compounds for 1, 24, or 72 hr. Carbonyl […] m-chloro-phenylhydrazone (CCCP) and taxol were used as positive controls for mitochondrial function and cytoskeletal stability, respectively; DMSO served as the negative control for this experiment. Cells were fixed by the direct addition of 50 uL formaldehyde in Hank's Balanced Salt Solution (HBSS) to a final concentration of 3.7%. After incubation in the fixation medium for 30 min at room temperature (293-298 K), cells were rinsed twice with HBSS and treated with cell permeabilization buffer (16 uL of 0.5% Triton X-100) for 10 min at room temperature (293-298 K) before labeling. For mitochondrial membrane potential and mitochondrial measurements, pre-fixed cells were incubated with 50 uL of MitoTracker Red CMXRos (Invitrogen) at a concentration of 250 nM for 30 min before fixation. In the remaining cases, post-fixed cells were labeled by incubation with a multiplexed mixture of primary antibodies in HBSS for 60 min at room temperature (293-298 K) to detect immunoreactivity of c-Jun (1:500), phospho-histone H3 (1:100), phospho-histone H2A.x (1:200), p53 (1:400), alpha-tubulin (1:200) and Hoechst 33342 (2 ug/mL). Cells were labeled for multiplexed imaging on two separate plates: a) Hoechst 33342, MitoTracker Red, phospho-histone H3, and alpha-tubulin, and b) Hoechst 33342, phospho-histone H2A.x, and c-Jun. A final rinse with HBSS (50 uL) was performed before analysis. The primary and secondary antibodies for the proteins were phospho-histone H3 (rabbit anti-phospho-histone H3 and FITC-donkey anti-rabbit IgG), phospho-histone H2A.x (mouse anti-phospho-histone H2A.x and FITC-donkey anti-mouse IgG), c-Jun (rabbit anti-phospho-c-Jun and Cy3-donkey anti-rabbit IgG), p53 (sheep anti-p53 and Cy5-donkey anti-sheep IgG), alpha-tubulin (mouse anti-alpha-tubulin and Cy5-donkey anti-mouse IgG). […]
SMILES,outcome,AC50
O=C(c1ccc(OCCN2CCCCC2)cc1)c1c(-c2ccc(O)cc2)sc2cc(O)ccc12,inactive,–
CC/C(=C(\c1ccccc1)c1ccc(OCCN(C)C)cc1)c1ccccc1,inactive,29.4 µM (active)
C[C@]12CC[C@@H]3c4ccc(O)cc4CC[C@H]3[C@@H]1CC[C@@H]2O,inactive,–
C#C[C@]1(O)CC[C@H]2[C@@H]3CCc4cc(O)ccc4[C@H]3CC[C@@]21C,–,27.9 µM (active)

# From PubChem BioAssay (EPA / NIEHS)
